Screening results (PubChem)
BCR signal inh: chronic active BCR signaling inhibition; ABC-DLBCL IkBa-CBG/CBR reporter, luminescence ratio, 4 h; 0.05% of 340,000 active; Potency, µM (series often up to 46.1 µM), without a hit: at the highest dose activity change, negative = inhibition, actives largely listed as inhibitors; AID 493014; active = well fitted inhibition curve with a large enough effect in the signal ratio, with a control signal flat, not every such curve was filed as active; inconclusive = small, poorly fitted or top-dose-only effect, or effect the other way, or a change in a side signal; the % refers to the signal ratio;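 note: plate controls were basal doxycycline-induced cells for no effect and cells given 10 µM MG132 for full effect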
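Compounds up to 46 uM were incubated four hours with TMD8 cells whose green CBG68 luciferase is fused to IkappaBalpha; red CBR luminescence normalised the signal, and concentration-effect curves were fitted to fusion, red and ratio data.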
GRP78 ERSR act: inducers of ER stress response in human glioma cells; U87-MG GRP78 promoter luciferase reporter, 16 h; Potency, µM, without a hit: top-dose activation, hits mostly activators; 0.02% of 420,000 active; AID 602332; note: series mostly up to about 76 µM; % of control where 0% means no effect; nearly all actives have a fitted effect of over 35% in size
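Stably transfected U87-MG glioma cells carrying a GRP78-based luciferase sensor; 16 h compound incubation. Luminescence end-point read 10 min after Bright-Glo addition at room temperature.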
Apoferritin bind: candidate novel general anesthetic via apoferritin binding; P02791; 0.074% of 350,000 active; apoferritin/1-aminoanthracene competitive binding, fluorescence; Potency, µM (series often up to 77.5 µM), for the others: top-dose activity change, negative = displacement, most hits filed as inhibitors; AID 485281; note: % is set by controls: 0 for no effect and ±100 for the full control effect; nearly all actives have a fitted effect of over 20% in size
Target sequence (P02791 2-175 limits assumed): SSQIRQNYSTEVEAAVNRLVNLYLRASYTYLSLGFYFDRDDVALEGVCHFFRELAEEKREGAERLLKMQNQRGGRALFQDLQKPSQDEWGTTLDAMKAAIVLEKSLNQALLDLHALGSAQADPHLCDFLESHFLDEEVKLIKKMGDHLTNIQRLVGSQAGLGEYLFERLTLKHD
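In PBS, apoferritin at 10 uM is loaded with 1-AMA from a 50% saturated solution. After 10 min of compound exposure at ambient temperature, reduced 535 nm fluorescence indicates probe displacement.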
ALOX12 inh: inhibitors of human 12S-lipoxygenase ALOX12; P18054; 1.1% of 580,000 active; purified 12hLO, xylenol orange hydroperoxide absorbance; AID 1671190; Potency, µM (top dose mostly 108 µM), without a hit: at the highest dose activity change, negative = inhibition, most hits filed as inhibitors; note: % is set by controls: 0 for no effect and ±100 for the full control effect
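Hydroperoxide product was detected by ferrous iron/xylenol orange as the 573 to 405 nm absorbance ratio. Arachidonic acid at 40 uM (final) was turned over for 30 min at room temperature by 150 nM human 12hLO, pH 7.0 Hepes buffer, after 15 min compound preincubation.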
The depositor's hits bear a star; u = inconclusive; x = no result shown; ! = not confirmed by another sample; [ ] = another dose, or the depositor's remark. An excerpt weighted towards active compounds, which were near 1.1% of everything screened. Unless noted, calls come from the whole dose curve; as a rule, active = well fitted curve in the direction sought with a large enough effect; inconclusive = small, poorly fitted or top-dose-only effect, or another doubt; inactive = no such curve, though single readings can be large; an effect the other way counts as inactive or inconclusive. Potency is the fitted concentration of half-maximal effect.

SMILES	BCR signal inh	GRP78 ERSR act	Apoferritin bind	ALOX12 inh
COc1cc(C2c3c(-c4ccccc4O)n[nH]c3C(=O)N2CCO)ccc1OCCC(C)C (configuration not stated)	x	x	x	0.5%
CCOC(=O)c1oc2ccc(S(=O)(=O)NCC3Cn4cccc4C(=O)N3C)cc2c1C (configuration not stated)	x	x	x	35.5µM*
CC(=O)Nc1sc(C)c(C)c1C#N	x	x	x	-19.5%
CC1CCCCN1S(=O)(=O)c1ccc2nc(N3CCCCCC3)ccc2c1 (configuration not stated)	x	x	x	12.6µM*
COC(=O)[C@]1(Cc2ccccc2)N[C@H](c2ccc(-c3cccc(Cl)c3)c(OC)c2)[C@@H]2C(=O)N(C)C(=O)[C@@H]21	x	-5.3%	x	39.8µM*
CCN1/C(=C/c2ccc3cccc(C)c3[n+]2CC)Sc2ccccc21	u	-9.1%	u	7.94µM*
Cc1cc(C(F)(F)F)nn1CC(=O)NNC(=S)Nc1ccc(Cl)cc1	9.2%	-0.8%	-8.5%	-16.0%
C#CC(CC)(CC)NC(=O)Cc1cc(OC)c(OC)c(OC)c1	x	x	x	29.5%
CCOc1cccc2cc(C(=O)Oc3ccc(OC)cc3)c(=O)oc12	2.3%	-4.6%	u	35.5µM*
COc1ccc(C(C)=O)cc1CSCc1ccc(C#N)cc1	x	x	x	-20.3%
CCCNc1nc(-c2ccc3[nH]c(=O)oc3c2)cs1	x	x	x	12.6µM*
CC1=CN2C(=N)/C(=C/c3ccc([N+](=O)[O-])o3)C(=O)N=C2S1	u	-10.6%	-1.3%	44.7µM*
CC1CN(Cc2ccccc2)C(=O)NC1=O (configuration not stated)	x	-1.3%	x	15.7%
CC(=O)N(CCC1(Cc2ccccc2)CCOC(C)(C)C1)Cc1ccccc1 (configuration not stated)	x	x	x	-8.6%
COCCN1C(=O)c2ccccc2C(C(=O)Nc2ccc(NC(C)=O)cc2)C12CCCC2 (configuration not stated)	x	x	x	25.2%
O=C(COc1ccccc1)Nc1cc(S(=O)(=O)N2CCOCC2)ccc1N1CCCC1	u	-2.5%	x	8.6%
O=c1c2c([N+](=O)[O-])cc([N+](=O)[O-])cc2sn1Cc1ccccc1	u	-15.9%	-7.2%	0.794µM*
COc1ccc(Oc2coc3cc(OC(=O)c4ccc(Br)cc4)ccc3c2=O)cc1	x	x	x	-3.3%
Clc1ccc(-c2cnc([C@@H]3COCCN3Cc3ccccc3)[nH]2)cc1	x	x	x	-22.6%[176 µM]
O=C1c2cccnc2-c2ncccc21	-8.1%	-4.4%	-5.8%	-4.1%
CCc1ccc(CN(C)C(=O)CN2CCN(c3ccc([N+](=O)[O-])c4cnccc34)CC2)cc1	x	x	x	-27.9%
Cc1c(O)ccc(-c2[nH]ncc2-c2nc3ccccc3s2)c1O	u	-4.3%	-11.1%	-29.5%
Cc1cc(C)c2c(NC(=O)CCl)nn(C)c2n1	u	39.8µM*	0.0%	3.1%
Cc1ccc(NC(=O)CN(C)C(=O)C(C)N(C)Cc2ccccc2F)cc1 (configuration not stated)	x	x	x	-5.9%
CCC(=O)Nc1sc2c(c1C#N)CCC(C(C)(C)CC)C2 (configuration not stated)	x	x	x	10.1%
SMILES	BCR signal inh	GRP78 ERSR act	Apoferritin bind	ALOX12 inh
CN(C)c1ccc(C(=O)Nc2cnc3ccccc3c2)cc1	x	x	x	39.8µM*
Cc1[nH]nc2ccc(-c3cncc(OC[C@@H](N)Cc4ccccc4)c3)cc12	x	x	x	7.69µM*
COc1ccc(C(=O)NC(=S)Nc2ccc3[nH]c(=O)[nH]c3c2)cc1Br	x	-5.4%	x	u
Cc1ccccc1C(=O)N1CCC(N2CCCCCC2=O)CC1	x	x	x	89.1µM*
Cc1cc(N2C(=O)C(O)=C(C(=O)c3cc4ccccc4o3)C2c2ccc(Br)cc2)no1 (configuration not stated)	7.2%	-2.6%	-14.3%	39.8µM*
CC[N+](CC)(CC)CCOc1ccc(/C=C/c2ccccc2)cc1	3.9%	-2.1%	u	50.1µM*!
COc1ccccc1CNc1nc2ccccc2nc1NS(=O)(=O)c1cc(C)ccc1C	x	x	x	-0.9%
COc1cc(NC(=O)Cn2nc3ccc(SC4CCCCC4)nn3c2=O)cc(OC)c1OC	x	x	x	12.8%
CCCN(CCC)Cc1cc(=O)oc2cc(OC)c(Cl)cc12	x	-3.8%	x	31.6µM*
O=c1[nH]c2c(s1)C(c1ccc(O)cc1)C1C3CCC(C3)C1S2 (configuration not stated)	15.4%	2.1%	u	44.7µM*
O=C(O)Cn1ccc2cc(OCc3cccc(-c4ccc(F)cc4F)c3)cnc21	x	x	x	35.5µM*
COC[C@H]1C[C@@H](NCc2ccc(C)o2)[C@H](O)[C@@H]1O	x	x	x	57.0%[176 µM]
COc1cc2c(CCNC(C)=O)c[nH]c2cc1O	x	-4.4%	x	39.8µM*!
CC(=O)OCC1(C)CN(c2ccccc2)N(C(C)=O)C1=O (configuration not stated)	u	3.6%	0.0%	-15.1%
S=C(N/N=C1/CC2CC=CC12)NC1CCCCC1 (configuration not stated)	x	x	x	35.5µM*
c1coc(-c2nc3ccccc3nc2-c2ccco2)c1	2.9%	-1.0%	32.7%	50.1µM*
O=C(NCCNC(=O)Nc1ccc(Cl)cc1)Nc1ccc(Cl)cc1	x	-3.8%	x	12.6µM*
O=C1Nc2c(Cl)cc(Cl)cc2C12Nc1ccccc1S2 (configuration not stated)	x	x	x	35.5µM*
CC(C)(C)C1CCC(C(=O)OCC(=O)c2ccc(Cl)c(Cl)c2)CC1 (configuration not stated)	x	x	x	19.8%
O=C(CN1C(=O)NC(c2ccc(Cl)cc2)C2=C1COC2=O)Nc1ccc(Cl)cc1F (configuration not stated)	x	x	x	8.91µM*
COc1ccc(C=C2OC(=O)C(C(C)=O)=C2O)cc1	x	-11.0%	x	44.7µM*
O=[N+]([O-])c1cccc(-n2nc(-c3ccccc3)c3cnc4cc(C(F)(F)F)ccc4c32)c1	x	x	x	-16.8%
Clc1ccc(N/N=C/c2cccnc2)cc1	u	-0.3%	1.0%	u
S=C(NCc1ccccc1)NCc1cccc(Cl)c1	-2.1%	-5.1%	-9.3%	u
O=C(Nc1sc2c(c1C(=O)Nc1cccc(Cl)c1)CCCC2)c1cccs1	x	-1.7%	-4.8%	44.7µM*
SMILES	BCR signal inh	GRP78 ERSR act	Apoferritin bind	ALOX12 inh
O=C(Cc1ccccn1)N1CCCC(c2nn(-c3ccccc3)c(=O)[nH]2)C1 (configuration not stated)	x	x	x	31.2%
CCc1ccccc1NC(=O)N1CCN(c2ccc(=O)n(-c3ccc(C)cc3)n2)CC1	x	x	x	-0.9%
COc1cccc2cc(C(=O)Oc3ccccc3)c(=O)oc12	8.9%	-0.9%	5.9%	-2.6%
CN(Cc1cnn(C)c1)C(=O)c1csc2nc(-c3cccc(C(F)(F)F)c3)cn12	x	x	x	20.9%
Cc1cccc(NC(=O)CN(C)C(=O)CCc2ncc(-c3ccccc3F)o2)c1C	x	x	x	2.9%
O=C(Nc1cnc2ccccc2c1)c1ccncc1	u	-8.7%	-11.8%	4.6%
N#Cc1cccc(NC(=O)CNc2cccc(S(=O)(=O)N3CCCCC3)c2)c1	u	-4.3%	x	9.5%
O=[N+]([O-])c1ccc(Nc2ccccc2O)c2nonc12	u	-2.4%	17.8µM*	u
Cc1cc2cc(CNC(=S)Nc3ccc(OC(F)(F)F)cc3)ccc2n1C	u	-2.5%	u	39.8µM*
COc1ccc(-n2ncc3c(NCc4ccco4)ncnc32)cc1	u	5.1%	-18.8%	31.6µM*
